According to PMC5540273 (PLoS ONE, 2017):

Tests used:
Conditions in all cases: concentration: 1 μM, replicates: in singlicate; n = 1
HASPIN = tested on: T1, HASPIN
T1 construct: gene GSG2

HCK = tested on: HCK
HIPK1 = tested on: HIPK1
HIPK2 = tested on: HIPK2
HIPK3 = tested on: HIPK3
HIPK4 = tested on: HIPK4
HPK1 = tested on: HPK1
HUNK = tested on: HUNK
ICK = tested on: ICK
IGF1R = tested on: IGF1R
IKK-alpha = tested on: T2, IKK-alpha
T2 construct: gene CHUK

IKK-beta = tested on: T3, IKK-beta
T3 construct: gene IKBKB

IKK-epsilon = tested on: T4, IKK-epsilon
T4 construct: gene IKBKE

INSRR = tested on: INSRR
INSR = tested on: INSR
IRAK1 = tested on: IRAK1
IRAK3 = tested on: IRAK3
IRAK4 = tested on: IRAK4
ITK = tested on: ITK
[1] = tested on: JAK1(JH1domain-catalytic)
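Further: KINOMEscan kinase panel screen.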

SMILES	%Inh (HASPIN) [%]	%Inh (HCK) [%]	%Inh (HIPK1) [%]	%Inh (HIPK2) [%]	%Inh (HIPK3) [%]	%Inh (HIPK4) [%]	%Inh (HPK1) [%]	%Inh (HUNK) [%]	%Inh (ICK) [%]	%Inh (IGF1R) [%]	%Inh (IKK-alpha) [%]	%Inh (IKK-beta) [%]	%Inh (IKK-epsilon) [%]	%Inh (INSRR) [%]	%Inh (INSR) [%]	%Inh (IRAK1) [%]	%Inh (IRAK3) [%]	%Inh (IRAK4) [%]	%Inh (ITK) [%]	%Inh [1] [%]
CN(C)Cc1ccc(-c2ccc3c(Nc4ccc(Oc5ccccn5)cc4)ccnc3c2)o1 [GW567148]	26	93.8	0	0	1	0	0	0	0	0	27	7	27	0	6	21	22	0	15	0
COc1ccc(-c2coc3ccc(-c4nnc(SCc5ccc(OC)c(C(F)(F)F)c5)o4)cc23)cc1	0	38	12	17	14	0	4	0	7	12	25	6	22	0	25	10	4	14	25	0
O=C(Nc1n[nH]c2cc(-c3ccoc3)ccc12)C1CC1 [SB-738481]	27	0	57	65	58	46	7	0	94.8	0	0	0	0	0	0	0	0	0	0	0
Cl.c1ccc(-c2ccc3c(Nc4ccc5[nH]ccc5c4)ccnc3c2)nc1 [GW440138]	23	19	0	0	0	0	10	0	0	40	17	8	19	0	0	28	0	3	0	12
CN1CCN(CCCNc2nccc(-c3c(-c4ccc(F)cc4)nn4cc(C(F)(F)F)ccc34)n2)CC1 [GW621581]	0	14	0	2	0	0	30	0	0	0	35	23	0	0	0	0	0	7	0	0
Cc1cccc(Nc2nc(N[C@H]3CCNC3)ncc2C(N)=O)c1.Cl [GSK2197149]	54	82	21	8	30	0	88	0	0	2	35	12	13	0	16	21	1	76	21	0
COCCOCCOc1cc2ncc3c4ccc(C#N)cc4[nH]c3c2cc1OC	18	4	90.3	87	87	32	7	0	41	2	30	30	60	0	0	96	75	99.9	39	0
COc1cccc(-c2ccc3c(NC(=O)C4CC4)n[nH]c3n2)c1 [SB-710903]	32	0	0	0	41	10	41	1	23	17	50	26	52	0	0	57	0	27	6	9
CCS(=O)(=O)c1ccc(OC)c(Nc2nccc(-c3c(-c4cccc(NC(=O)c5c(F)cccc5F)c4)nn4ncccc34)n2)c1 [GSK326180]	0	77	0	0	1	0	25	22	21	57	27	27	13	21	45	28	1	29	5	20
O=C(Nc1cccc(-c2nn3ccccc3c2-c2ccnc(Nc3cccc(C(F)(F)F)c3)n2)c1)c1c(F)cccc1F [GSK292658]	0	96.9	0	0	0	0	21	0	0	0	0	3	1	12	16	0	0	12	6	0
CC(C)(C)c1ccc2nccc(Nc3cccc(O)c3)c2c1 [GW856795]	27	60	18	50	0	0	37	0	24	0	31	0	0	0	0	0	0	0	19	0
O=c1[nH]cc(-c2ccc(N3CCOCC3)cc2)c2sc(-c3cn[nH]c3)cc12 [GSK2276055]	79	0	97.3	97.5	99	47	26	11	31	0	0	11	34	0	24	0	0	9	0	24
C[C@@H]1CC[C@@H](C(=O)Nc2ccccc2)CN1c1cc(-c2ccc3c(N)n[nH]c3c2)nc(N)n1 [GSK2286062]	5	0	0	0	0	25	36	11	0	23	0	0	25	0	25	0	0	0	1	2
CCn1c(-c2nonc2N)nc2c(C#CC(C)(C)O)ncc(OCCCCN)c21.O=C(O)C(F)(F)F.O=C(O)C(F)(F)F [GSK507274]	0	0	47	57	100	0	49	0	11	12	24	43	33	0	0	26	0	20	15	21
CN(c1ccc(NC(=O)Nc2cc(C(F)(F)F)ccc2F)cc1)c1ccnc(Nc2ccc(S(N)(=O)=O)cc2)n1 [GW809893]	2	98.3	59	64	84	99.1	99.4	15	21	0	82	44	7	13	15	49	51	6	59	95.3
Clc1ccc(-c2nn3ncccc3c2-c2ccnc(Nc3ccc4c(c3)OCCO4)n2)cc1 [GW829116]	0	54	14	0	0	0	0	50	0	0	0	0	17	0	0	0	0	0	0	0
COc1cccc(C(=O)Nc2cccc(Oc3ccc4nc(NC(=O)C5CC5)cn4n3)c2)c1	0	98.1	37	0	0	15	42	12	0	0	0	2	0	0	0	0	37	0	20	15
COc1cc(Nc2nccc(-c3c(-c4cccc(NC(=O)c5c(F)cccc5F)c4)nn4ncccc34)n2)cc(OC)c1OC [GSK327238]	0	96.6	0	0	18	29	82	12	4	95.8	0	0	23	93	64	0	74	0	5	17
COc1cc(Nc2nccc(N3CCC(NC(=O)Nc4cccc(C(C)=O)c4)C3)n2)cc(OC)c1OC (stereo not shown) [GSK1379753]	0	0	0	0	3	0	55	0	11	0	0	10	20	0	1	77	86	40	34	0
Nc1ncc(-c2ccc3nccc(-c4ccncc4)c3c2)cc1S(=O)(=O)N1CCOCC1 [GSK1627798]	50	0	37	15	25	76	49	0	36	35	21	9	11	15	35	31	73	16	11	3
